The full list was thinned out, with hits kept by preference.
Cycloheximide cs: counter-screen hit for Shiga toxin inhibitors, cycloheximide. cell reporter, cycloheximide protein synthesis inhibition counterscreen. max response, %. 12% of 300,000 active. AID 2314; in the data active means max response mostly above about 13%, no sharp cut-off; inactive means mostly below about 14%; further: read at 38.3 µM for the half of the compounds with a filed dose
RE007 growth inh: less growth of the S. pombe RE007 Vpr strain. 0.21% of 360,000 active. Potency, µM (highest dose often 92.2 µM), most hits filed as inhibitors. S. pombe RE007 Vpr strain, BacTiter-Glo ATP luminescence, 24 h. AID 651644; active means well fitted falling curve with a large enough effect; inconclusive means small, poorly fitted or top-dose-only effect; inactive means no such curve, though single readings can be large or run the other way; further: nearly all actives have a fitted effect of over 50% in size
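Fission yeast strain RE007, carrying one chromosomally integrated HIV-1 vpr copy, was seeded at OD 0.01 in PMG+AL medium with 23 nL pinned compound. After 24 h at 30 °C and 99% humidity, viability was read by BacTiter-Glo luminescence.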
LmPK inhibitor: blocks Leishmania mexicana pyruvate kinase activity; Q27686; purified LmPK, Kinase-Glo ATP luminescence, 1 h; Potency, µM (titrated, usually from 57.5 µM), most hits filed as inhibitors; 0.37% of 290,000 active
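Pyruvate kinase activity monitored as ATP production (luciferase luminescence). Conditions: 0.1 nM enzyme, 0.5 mM PEP, 0.1 mM ADP, 1 h, RT; normalized against uninhibited and no-enzyme wells.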
Shiga inhibitor: Shiga toxin inhibition; Vero cells, Shiga toxin protein synthesis inhibition reporter; inhibition, % at 38.7 µM; 9.2% of 290,000 active; AID 2315; in the data active means inhibition mostly above about 28%, no sharp cut-off; inactive means mostly below about 43%
Tb PYK inh: inhibitors of Trypanosoma brucei pyruvate kinase; TbPYK enzyme, Kinase-Glo Plus ATP luminescence, 45 min; 0.12% of 410,000 active; Potency, µM (top dose mostly 76.8 µM), usual class: inhibitors; Q57TT1; further: nearly all actives have a fitted effect of over 50% in size
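Readout: single end-point luminescence (Kinase-Glo Plus, 10 min). Reaction conditions were TbPYK/substrate plus 130 uM ADP, 45 min at RT, pH 7.2 TEA buffer. No-enzyme wells served as controls, and data were normalized before concentration-response fitting.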
FBPA Giardia inh: Giardia lamblia aldolase inhibition. A8B2U2. purified Giardia FBPA. Potency, µM (doses to about 59.6 µM), hits mostly inhibitors. 0.71% of 290,000 active; further: nearly all actives have a fitted effect of over 55% in size
Target sequence (A8B2U2 whole entry, looked up): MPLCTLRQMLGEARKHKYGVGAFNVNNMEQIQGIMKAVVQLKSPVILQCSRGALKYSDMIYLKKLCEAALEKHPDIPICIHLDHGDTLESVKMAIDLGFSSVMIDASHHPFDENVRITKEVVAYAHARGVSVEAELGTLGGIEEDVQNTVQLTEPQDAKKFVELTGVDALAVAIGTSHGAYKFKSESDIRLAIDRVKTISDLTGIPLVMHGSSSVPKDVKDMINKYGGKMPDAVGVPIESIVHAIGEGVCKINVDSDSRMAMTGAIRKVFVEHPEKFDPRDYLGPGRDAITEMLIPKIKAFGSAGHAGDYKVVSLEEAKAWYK
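Giardia FBPA (40 nM reagent) was preincubated 10 min at RT with compound (up to 57.5 uM final), then substrate plus GAPDH/TPI/NAD/arsenate coupling system with diaphorase/resazurin was added; resorufin fluorescence (525/598 nm) was read after 20 min.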
Large screens that a line does not name were inactive. Unless noted, the call rests on the fitted dose curve; in most records, active means well fitted curve in the direction sought with a large enough effect; inconclusive means small, poorly fitted or top-dose-only effect, or another doubt; inactive means no such curve, though single readings can be large; an effect the other way counts as inactive or inconclusive.

O=C(O)CCC(=O)N1CCc2cc(S(=O)(=O)NCc3ccc(F)cc3)ccc21	none (no result: Cycloheximide cs, RE007 growth inh, LmPK inhibitor, Shiga inhibitor, FBPA Giardia inh)
CN(C)CCCNC(=O)COc1ccc(Br)cc1Cl	none
Cc1ccc(C(=O)OC[C@H]2O[C@H](Cl)C[C@@H]2OC(=O)c2ccc(C)cc2)cc1	none (no result: Cycloheximide cs, RE007 growth inh, LmPK inhibitor, Shiga inhibitor, Tb PYK inh)
Cc1ccc(NC(=O)N2CCCCCC2)c(C)c1	Cycloheximide cs 50, Shiga inhibitor 62
CCN(c1ccc(NC(=O)COC(=O)c2cccs2)cc1)C(C)C	Cycloheximide cs 37.8, Tb PYK inh inconclusive
O=C(Cn1c(=O)n(Cc2ccc(F)cc2)c(=O)c2sc3ccccc3c21)NCc1ccccc1	none (no result: Cycloheximide cs, RE007 growth inh, LmPK inhibitor, Shiga inhibitor, FBPA Giardia inh)
Cc1ccc(-c2noc(CCC(=O)N3CCCC3)n2)cc1	Cycloheximide cs 27.3, Shiga inhibitor 45.5
O=C(CCCc1c[nH]c2ccccc12)N1CCOCC1	Cycloheximide cs 19.4
CN(C)c1ncc2nc(-c3ccccc3)c(=O)n(Cc3ccc(F)cc3)c2n1	none (no result: Cycloheximide cs, RE007 growth inh, LmPK inhibitor, Shiga inhibitor, Tb PYK inh)
CC(=O)Nc1cccc(OCC(=O)Nc2ccccc2)c1	Cycloheximide cs 46.8, Shiga inhibitor 114.5
Cc1ccc(O)c(C(=O)c2cc(C(=O)NCCc3ccccc3)c(=O)n(CCc3ccccc3)c2)c1	none
C=CCc1cccc(C2C(C)CCC3C(=O)N4C(CCC(C)C4c4cccc(CC=C)c4)C(=O)N32)c1 (stereo not drawn)	none (no result: Cycloheximide cs, RE007 growth inh, LmPK inhibitor, Shiga inhibitor, Tb PYK inh)
COC(=O)/C=C/c1ccc(-n2ccnc2)cc1	Cycloheximide cs 39.7, Shiga inhibitor 38.3
Cc1ccc(NC(=O)CCc2c[nH]c3ccccc23)nc1	Cycloheximide cs 11, Shiga inhibitor 35 (no result: FBPA Giardia inh)
O=C(Nc1ccc(-n2ccc(C(F)(F)F)n2)cc1)Nc1cccc(Cl)c1	Cycloheximide cs 30.7, Shiga inhibitor 49.9 (no result: RE007 growth inh, Tb PYK inh)
COC(=O)c1ccc(COc2ccc(/C=C(\C#N)c3nc4ccccc4[nH]3)cc2OC)o1	Cycloheximide cs 33, Shiga inhibitor 81
CCOC(=O)c1ccc(N2N=C(C)/C(=C/C=C/c3ccco3)C2=O)cc1	none
COc1ccc(CC(=O)Cc2ccc(OC)c(OC)c2)cc1OC	none (no result: Cycloheximide cs, LmPK inhibitor, Shiga inhibitor, FBPA Giardia inh)
Cc1ccc(C(=O)Nc2ccnc(-c3cccnc3)n2)cc1	Cycloheximide cs 35.9
Cc1ccc(N=C2C(=S)N(c3ccc(C)cc3)C(=N)N2/N=C/c2ccc(Cl)cc2)cc1	Cycloheximide cs 48, Shiga inhibitor 74
Cc1ccc(C(=O)Nc2ccc(Br)cc2)cc1S(=O)(=O)NCc1ccccc1	none (no result: Cycloheximide cs, RE007 growth inh, LmPK inhibitor, Shiga inhibitor, FBPA Giardia inh)
O=C1/C(=C/N(C(=O)c2ccco2)c2ccc(Br)cc2)Sc2ccccc21	Cycloheximide cs 37
COc1ccc(N2CCN(S(=O)(=O)c3ccc4c(c3)C(C(C)C)C(=O)N4)CC2)cc1 (stereo not drawn)	none (no result: Cycloheximide cs, RE007 growth inh, LmPK inhibitor, Shiga inhibitor, FBPA Giardia inh)
CC(Oc1ccc(Cl)cc1Cl)c1ccnc(N)n1 (stereo not drawn)	none
O=c1oc(-c2ccc([N+](=O)[O-])cc2)nc2ccc(O)cc12	LmPK inhibitor inconclusive
CCN(CC)c1ccc(NC(=O)c2cncc(Br)c2)cc1	Cycloheximide cs 43, Shiga inhibitor 60
Cc1ccc(C(=O)NC2=NCCS2)cc1Cl	Cycloheximide cs 38, Shiga inhibitor 44
O=C1C(Cl)=C(NCCCN2CCOCC2)C(=O)c2ccccc21	none (no result: Cycloheximide cs, LmPK inhibitor, Shiga inhibitor, FBPA Giardia inh)
COc1ccc(CN(C(=O)Cn2nnc(-c3ccc(C)o3)n2)C(C(=O)NCC2CCCO2)c2ccco2)cc1 (stereo not drawn)	Cycloheximide cs 17
CN(Cc1ccon1)Cc1cn[nH]c1-c1ccc(-c2ccccc2)cc1	Cycloheximide cs 30
O=C(NC(=S)Nc1cccc(Cl)c1N1CCCCC1)c1ccco1	none
c1ccc(Cn2c(-c3ccco3)nc3nc4ccccc4nc32)cc1	Cycloheximide cs 28.2, LmPK inhibitor inconclusive
CCc1ccc(NS(=O)(=O)c2ccc(NC(=O)N3CCCC3)cc2)cc1	none (no result: Cycloheximide cs, RE007 growth inh, LmPK inhibitor, Shiga inhibitor, FBPA Giardia inh)
COC(=O)c1ccccc1NC(=O)c1sc(Cl)nc1C	Cycloheximide cs 15, Shiga inhibitor 80
O=C(NC(=S)Nc1nc(-c2cccc3ccccc23)cs1)c1cc2ccccc2o1	none
COc1ccc(-c2csc3nc(-c4cccnc4)nc(N4CCC(C(N)=O)CC4)c23)cc1OC	none
COc1ccc2c(c1)CCc1c(C(=O)N3CCCc4ccccc43)noc1-2	Cycloheximide cs 27
CCc1ccc(NC(=O)CSc2nc(C)c(C(=O)Nc3ccccc3)c(-c3ccc(OC)c(OC)c3)c2C#N)cc1	none (no result: Cycloheximide cs, RE007 growth inh, LmPK inhibitor, Shiga inhibitor, FBPA Giardia inh)

Assay outcomes from PubChem.
